Source: PubChem
Most compounds without a hit are left out; they make up all but 2.4% or so of the library.
FEN1 inh = qHTS Assay for the Inhibitors of Human Flap endonuclease 1 (FEN1) | AID 588795, 2011 | 390,000 tested, 0.35% active | Potency, µM (highest dose often 114 µM), most hits filed as inhibitors | P39748 | Recombinant FEN1 flap cleavage, fluorescence, 15 min; note: nearly all actives have a fitted effect of over 65% in size
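Enzyme 10 nM, 15 min RT preincubation with compound; start with substrate 50 nM final; reads at 0 and 15 min; qHTS titration, four-parameter Hill fit.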
POLB inh = qHTS Assay for Inhibitors of DNA Polymerase Beta; Pol beta primer extension/strand displacement, fluorescence kinetic; Potency, µM (highest dose often 114 µM), hits mostly inhibitors; 340,000 tested, 1.3% active; AID 485314, 2010
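Reaction started by 50 nM substrate onto compound-treated Pol beta (10 nM, 15 min preincubation, room temperature); plates read at 0 min and 10 min. Normalized concentration-effect data fitted by four-parameter Hill equation.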
Pol kappa inh = qHTS for Inhibitors of Polymerase Kappa. DNA polymerase kappa (Homo sapiens), Q9UBT6. Potency, µM (top dose mostly 107 µM), hits mostly inhibitors. purified Pol kappa, fluorescent DNA synthesis assay, 10 min. 400,000 tested, 0.53% active
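Inhibition of 10 nM Pol kappa is measured by a fluorescent read-out at 0 and 10 min following addition of 50 nM substrate (final), with a 15-min room-temperature compound preincubation.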
Pol iota inh = qHTS for Inhibitors of Polymerase Iota | DNA polymerase iota (Homo sapiens), Q9UNA4 | Pol iota fluorescent replication assay, 10 min | Potency, µM (titrated, usually from 115 µM), actives largely listed as inhibitors | 390,000 tested, 1% active | AID 588590, 2011
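Fluorescent replication assay read twice, at 0 min and 10 min after adding 50 nM (final) substrate. Enzyme (10 nM) and compounds were first incubated 15 min at room temperature; enzyme-free buffer wells were negative controls.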
WRN inhibitor = qHTS for Inhibitors of WRN Helicase. Bifunctional 3'-5' exonuclease/ATP-dependent helicase WRN (Homo sapiens), Q14191. WRN helicase unwinding, fluorescent forked duplex, kinetic. Potency, µM (top dose mostly 114 µM), hits mostly inhibitors. 360,000 tested, 0.46% active; note: nearly all actives have a fitted effect of over 55% in size
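Kinetic red-fluorescence monitoring (525/598 nm) tracks WRN helicase activity after 100 nM fluorophore-quencher forked duplex and 2 mM ATP are added to 20 nM enzyme pretreated 15 min at room temperature with compound.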
POLH inh = qHTS for Inhibitors of Polymerase Eta. Potency, µM (series often up to 114 µM), hits mostly inhibitors. DNA polymerase eta (Homo sapiens), Q9Y253. 390,000 tested, 1.2% active. recombinant Pol eta, fluorescent DNA replication assay
Target sequence (Q9Y253 whole entry, looked up): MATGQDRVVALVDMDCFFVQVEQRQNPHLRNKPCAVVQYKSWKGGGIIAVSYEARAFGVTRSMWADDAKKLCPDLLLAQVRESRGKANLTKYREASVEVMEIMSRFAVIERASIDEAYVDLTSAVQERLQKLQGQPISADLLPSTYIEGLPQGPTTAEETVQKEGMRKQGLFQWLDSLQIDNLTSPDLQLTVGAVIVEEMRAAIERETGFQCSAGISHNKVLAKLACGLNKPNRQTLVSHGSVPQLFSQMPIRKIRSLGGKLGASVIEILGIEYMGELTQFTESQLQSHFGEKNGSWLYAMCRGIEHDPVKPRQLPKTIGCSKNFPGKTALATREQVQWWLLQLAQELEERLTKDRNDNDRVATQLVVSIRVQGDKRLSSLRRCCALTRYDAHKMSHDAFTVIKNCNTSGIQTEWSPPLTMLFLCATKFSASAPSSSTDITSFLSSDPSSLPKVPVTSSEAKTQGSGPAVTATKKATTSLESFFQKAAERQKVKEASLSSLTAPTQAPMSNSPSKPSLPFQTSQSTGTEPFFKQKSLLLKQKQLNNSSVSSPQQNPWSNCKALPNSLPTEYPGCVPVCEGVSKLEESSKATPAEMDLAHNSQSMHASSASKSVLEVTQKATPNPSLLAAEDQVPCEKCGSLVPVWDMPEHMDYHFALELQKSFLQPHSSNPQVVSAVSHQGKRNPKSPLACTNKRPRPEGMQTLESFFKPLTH
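Fluorescent replication assay: 50 nM final substrate added after a 15 min room-temperature compound preincubation with 10 nM enzyme. Signal taken at 0 min and again at 10 min.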
Hits are given with their value; i = inactive; ? = inconclusive; nt = no result given; [ ] = another dose, or the depositor's remark. Calls come from the whole dose curve; as a rule, active = well fitted curve in the direction sought with a large enough effect; inconclusive = small, poorly fitted or top-dose-only effect, or another doubt; inactive = no such curve, though single readings can be large; an effect the other way counts as inactive or inconclusive.

SMILES	FEN1 inh	POLB inh	Pol kappa inh	Pol iota inh	WRN inhibitor	POLH inh
CN(CC(=O)Nc1cccc(F)c1)C(=O)c1ccc(C(=O)c2ccccc2)cc1	i	nt	i	i	i	i
O=C([C@@H]1CC=C[C@@H]2CCN(C3CC3)C(=O)[C@@H]21)N1CCOCC1	i	nt	i	i	nt	nt
Cc1cc(-c2ccco2)c(C#N)c2nc3ccccc3n12	?	8.9µM	?	?	i	10µM
CCn1c(SCC(=O)N/N=C/C=C/c2ccco2)nc2ccccc21	i	22.4µM	i	20µM	?	50.1µM
Cc1ccc(S(=O)(=O)c2cc3c(=O)n4ccccc4nc3n(Cc3ccco3)c2=N)cc1C	i	8.91µM	i	?	i	i
COc1ccc(C(=O)CSc2ccc(-c3ccco3)nn2)cc1	i	14.1µM	i	?	i	?
Cc1cc(C)c2c(c1)C1C=CCC1C(C(=O)O)N2 (configuration not stated)	22µM	nt	28µM	?	nt	nt
COc1ccccc1CNC(=O)c1ccccc1C(=O)NC(CC(C)C)C(=O)NCc1ccccc1OC (configuration not stated)	i	i	i	71µM	i	i
COc1cc(Cl)c(C)cc1NC(=O)c1cc2ccc3cccnc3c2[nH]1	i	39.8µM	i	?	nt	?
Cc1cc(-c2ccc(N=Nc3ccc4c(S(=O)(=O)O)cc(S(=O)(=O)O)c(N)c4c3O)c(C)c2)ccc1N=Nc1ccc2c(S(=O)(=O)O)cc(S(=O)(=O)O)c(N)c2c1O	nt	nt	1.3µM	nt	nt	nt
O=C1N=C(N2CCN(c3ccccc3)CC2)S/C1=C/c1ccco1	i	?	?	45µM	i[11.6 µM]	i
Cc1cc2c(C)nc(N/N=C/c3ccc([N+](=O)[O-])cc3)nc2o1	i	i	i	35µM	i[11.6 µM]	?
O=C(Cc1coc2cc3c(cc12)CCC3)OCc1cc(=O)n2c(n1)sc1ccccc12	i	10µM	89µM	?	i	10µM
COc1ccc(CNC(=O)c2cnc3ccc(C)cn3c2=O)cc1	i	i	i	i	nt	i
Cc1nc2nc(NC(=O)c3ccc(C(C)(C)C)cc3)[nH]n2c(=O)c1C	i	i	i	i	nt	i
O=S(=O)(c1ccc(Cl)cc1)N1CCOCC1	i	nt	i	i	nt	nt
COc1cccc(/C=N/NC(=O)c2ccc(COc3ccc(Cl)cc3Cl)o2)c1	i	i	i	i	i	i
Nc1cccc2[nH]c(C(F)(F)F)nc12	56µM	?	?	40µM	i	79µM
CCn1c(C)c(C)c2cc(C(=O)NCCCN3CCCCCC3)ccc21	i	i	i	89.1µM	i[11.6 µM]	i
Cc1ccc2c(c1)-c1onc(C(=O)N(C)c3ccc(F)cc3)c1CO2	i	i	i	i	nt	i
O=C(CCCN1C(=O)/C(=C\c2ccccc2)SC1=S)N1CCOCC1	i	nt	i	i	i	i
O=[N+]([O-])c1cc([N+](=O)[O-])c2nonc2c1Nc1ccc(O)cc1	?	i	i	2.51µM	i[11.6 µM]	i
CCCCOc1ccc(Nc2cc(Cl)ccc2C(=O)O)cn1	i	39.8µM	i	i	i	i
Cc1ccc(-c2ccc(/C=N\NC(=O)c3cc4c(ccc5ccccc54)o3)o2)cc1[N+](=O)[O-]	i	?	i	i	i	?
CS(=O)(=O)c1ccc(C(=O)OCC(=O)N2CC(=O)Nc3ccccc32)cc1[N+](=O)[O-]	i	nt	i	50µM	nt	nt
SMILES	FEN1 inh	POLB inh	Pol kappa inh	Pol iota inh	WRN inhibitor	POLH inh
CC(=O)n1cc(N(C(=O)CCl)c2ccc([N+](=O)[O-])cc2)c2ccccc21	i	i	i	?	i	40µM
COc1ccc(Nc2c3c(nc4ccccc24)CCC3)cc1	i	i	i	i	i	i
O=c1c2nncn2ccn1-c1ccc(F)c(F)c1	i	31.6µM	i	i	nt	i
Cc1ccc(S(=O)(=O)N2CCN(c3nc(-c4ccc(F)cc4)nc4cc(Cl)ccc34)CC2)cc1	i	nt	i	i	nt	nt
O=C(Nc1nnc(-c2ccco2)o1)c1ccc(N2C(=O)CCC2=O)cc1	i	?	i	22µM	i	i
CC(=O)c1c(C)oc2ccc(NS(=O)(=O)c3ccc(C)cc3)cc12	i	i	i	i	i	i
CC#CC(=O)Nc1cc2c(Nc3ccc(F)c(Cl)c3)ncnc2cn1	nt	nt	i	nt	nt	nt
O=c1[nH][nH]c(=S)n1C1CCCCC1	?	i	i	i	56µM	i
Cc1ccn2c(Nc3ccc4c(c3)OCCO4)c(-c3ccc(C)o3)nc2c1	i	i	i	i	nt	i
CCNc1nc(NCC)n2c(SCC(=O)Nc3ccccc3C(F)(F)F)nnc2n1	i	nt	?	79µM	i[11.6 µM]	?
Cc1ccc2nc3c(cc(S(=O)(=O)c4ccccc4)c(=N)n3Cc3ccco3)c(=O)n2c1	i	7.94µM	i	i	i	i
CCN1C(=O)/C(=C\c2ccc(-c3cccc(C(=O)OC)c3)o2)SC1=Nc1ccc(C(=O)O)cc1	nt	i	nt	nt	nt	nt
COc1cc2c(NC3CCN(C)CC3)nc(N3CCN(C)CC3)nc2cc1OCCOCCN(C)C	?	nt	i	i	nt	nt
COc1cccc(NC(=O)CCCn2nc(C)c3c(C)n(-c4ccccc4)nc3c2=O)c1	i	i	i	i	i	i
CCCCNS(=O)(=O)c1ccc2nc(SCC(=O)c3ccc(C#N)cc3)[nH]c2c1	?	40µM	i	i	?	?
COc1cccc(C2CC(c3ccccc3)=NN2S(=O)(=O)c2ccc(C)cc2)c1OC (configuration not stated)	i	50µM	i	i	?	?
O=C(Nc1cccc(N=Cc2cc(Br)cc(Br)c2O)c1)c1ccco1	i	i	i	89µM	?	?
CCCCC1C(=O)N(c2ccccc2)N(c2ccccc2)C1=O	i	i	i	?	i	i
